Results reported in PubChem BioAssay AID1823 (The Scripps Research Institute Molecular Screening Center, 2009).
In all, about 16,000 compounds went through this assay and about 70 (0.4%) were called active. Cut-off read from the data, not from the text of the source: active = inhibition above about 75%; inactive = the rest. Many of the other results were omitted from the sample, so actives are more common in it than they were.

Assay: counter-screen for Nox1 inhibitors: inhibitors of luminol chemiluminescence (AID 1823)
Conditions: HRP/luminol/H2O2 chemiluminescence counterscreen; at 6.7 µM; active compounds read high

| SMILES | inhibition |
| --- | --- |
| O=C(O)CCC(=O)Nc1ccc2c(c1)OCCCO2 | -0.93% (inactive) |
| O=C(CSc1nc2ccccc2o1)N1CCC(n2cccc2)CC1 | 10% (inactive) |
| COc1ccc2cc(/C(C)=N/OC(=O)Nc3ccccc3)ccc2c1 | -18.6% (inactive) |
| Cc1ccc(Oc2c(C)[nH]c(=S)[nH]c2=O)cc1 | -0.85% (inactive) |
| COC(=O)C(C#N)c1ccc(C(F)(F)F)cc1[N+](=O)[O-] (centres undefined) | 4.34% (inactive) |
| CC(=O)NC12CC3(C)CC(C)(CC(C)(C3)C1)C2 | 2.16% (inactive) |
| O=C(Nc1ccccc1)Nc1nc2ccccc2s1 | -7.1% (inactive) |
| O=C(O)CC(CC(=O)Oc1ccccc1N1CCCCC1)c1ccccc1 (centres undefined) | -1.25% (inactive) |
| N#CCSc1ccc2ccccc2c1 | -1.43% (inactive) |
| CCOC(=O)NC(=O)/C(=C/NCc1cccs1)C(=O)OCC | 1.42% (inactive) |
| O=[N+]([O-])c1ccc(-c2ccc(I)cc2)cc1 | -6.68% (inactive) |
| CCCCCCCCCCCCCC#CC(O)C(N)CO (centres undefined) | 2.24% (inactive) |
| COc1ccccc1NC(=O)c1ccc(C#Cc2ccccc2)o1 | 0.37% (inactive) |
| CCOC(=O)C1=C(C)NC(C)=C(C(=O)OCC)C1c1ccccn1 | 0.07% (inactive) |
| CCc1cnc(NS(=O)(=O)c2cc(Cl)sc2Cl)nc1-c1c(F)cccc1F | -0.98% (inactive) |
| O=C(Nc1ccc(C(F)(F)F)cn1)c1ccc(Oc2cc(Cl)cc(Cl)c2)o1 | 0.64% (inactive) |
| CCCS(=O)(=O)c1csc(C(=O)OC)c1N/N=C/c1cccs1 | 1.56% (inactive) |
| Cc1nc(C(F)(F)F)ccc1C(=O)NC1CCCc2ccccc21 (centres undefined) | 3.59% (inactive) |
| CC(C)n1c(SCC(=O)c2cccc([N+](=O)[O-])c2)nc2cc(C(F)(F)F)ccc21 | 2.2% (inactive) |
| Cc1oc(-c2ccc(Cl)cc2)cc1C(=O)N1CCOCC1 | -4.96% (inactive) |
| O=C(CSC(=S)N1CCCCC1)c1c(F)cccc1F | 26.8% (inactive) |
| O=C(Nc1ccc(F)cc1OC(F)(F)F)N1CCC(O)CC1 | -1.8% (inactive) |
| Cc1ccc(S(C)(=O)=NC(=O)NS(=O)(=O)Oc2ccc(Cl)cc2Cl)cc1 (centres undefined) | 2.88% (inactive) |
| CN(C)/C=C1/C(=O)NN=C1CSc1ccc(Cl)cc1 | -3.51% (inactive) |
| COc1cc(CC/C(C)=N/O)ccc1O | 2.62% (inactive) |
| CCOC(=O)c1c(C)csc1NC(=O)CC(=O)C(F)(F)F | -0.11% (inactive) |

| SMILES | inhibition |
| --- | --- |
| CN(Cc1nnc(-c2ccc3ccccc3c2)o1)c1nnc(C(F)(F)F)s1 | -4.66% (inactive) |
| O=C(O)CCc1cccnc1 | -4.95% (inactive) |
| CSc1sc(C(=O)NC2CC2)c(-c2ccc(Cl)cc2)c1C#N | 2.76% (inactive) |
| N/C(=N\OC(=O)c1cccc(Cl)c1)c1ccc2nonc2c1 | -0.67% (inactive) |
| O=C1COCC(=O)N1c1ccc2c(c1)OCO2 | -6.14% (inactive) |
| CC(=O)NC(Cc1c[nH]c2ccccc12)C(=O)O (centres undefined) | -1.35% (inactive) |
| O=C(Nc1ccccc1N1CCOCC1)C1CCN(c2nccc(C(F)(F)F)n2)CC1 | -1.03% (inactive) |
| O=C(CN1CCOCC1)NNC(=O)c1cccs1 | 3.1% (inactive) |
| NS(=O)(=O)c1cccc(NC(=O)c2ccccc2)c1 | -5.88% (inactive) |
| Cc1[nH]c2ccccc2c1Sc1ccc(Cl)cc1 | -11.5% (inactive) |
| Cn1c(=O)c(C#N)cn(-c2ccccc2)c1=O | -4.85% (inactive) |
| N#C/C=C/c1ccc(C(F)(F)F)cc1[N+](=O)[O-] | 1.6% (inactive) |
| N#CCCSc1sc(=S)sc1SCCC#N | 3.43% (inactive) |
| Cc1ccccc1NC(=O)NCc1ccco1 | -0.91% (inactive) |
| CCOC(=O)C(O)(NC(=O)Nc1ccccc1)C(F)(F)F (centres undefined) | -5.95% (inactive) |
| CSC(C)C(=O)/C=C/N(C)C (centres undefined) | -4.32% (inactive) |
| Cc1cc(/C(N)=N/OC(=O)c2cccs2)c(-c2ccccc2)o1 | -4.79% (inactive) |
| CCCCCCCN=C(C)c1ccccc1O | -3.37% (inactive) |
| CC(CC(=O)O)Oc1ccc(Cl)cc1[N+](=O)[O-] (centres undefined) | 0.37% (inactive) |
| COc1cccc(NC(=S)NNC(=S)NC2CC3CCC2C3)c1 (centres undefined) | 5.57% (inactive) |
| NC(=O)c1sccc1Br | -1.3% (inactive) |
| CC1=NCCNC(C)=C1N1CCOCC1 | -0.98% (inactive) |
| O=[N+]([O-])c1ccc(C2CC2(Br)Br)cc1 (centres undefined) | 0.05% (inactive) |
| N#Cc1ccc(-c2csc(COc3ccccc3Cl)n2)cc1 | -1.21% (inactive) |
| CC(C)S(=O)(=O)/C(C#N)=C/NN1CCOCC1 | 41% (inactive) |
| CCOC(=O)O/N=C(\N)c1ccc(Cl)cc1 | -3.37% (inactive) |

| SMILES | inhibition |
| --- | --- |
| CC1(NC(=O)OCc2ccccc2)CC1NC(=O)OCc1ccccc1 (centres undefined) | 1.98% (inactive) |
| CCOC(=O)Cn1cc(Cl)ccc1=O | -6.12% (inactive) |
| N#C/C(=C\c1ccsc1Sc1ccc(Cl)cc1)S(=O)(=O)c1ccc(Cl)cc1 | 2.56% (inactive) |
| COc1ccc(CCNC(=O)c2ccccc2-c2ccccc2C(=O)O)cc1OC | -7.76% (inactive) |
| CCCc1nc(N)ncc1C(=O)OCC | -1.66% (inactive) |
| CC(=O)N1c2ccccc2C=Cc2ccccc21 | 2.77% (inactive) |
| Nc1nc(C23CC4CC(CC(C4)C2)C3)cs1 | -1.09% (inactive) |
| CCCCc1c(O)cc(-c2ccccc2)n(Cc2ccccc2)c1=O | 7.84% (inactive) |
| O=C(c1cc(-c2cccs2)on1)N1CCCCC1 | 3.17% (inactive) |
| O=C(Nc1ccccc1-c1ccccc1)c1cccs1 | 0.86% (inactive) |
| Cc1cc(C)nc(N/C=C(\C#N)S(=O)(=O)c2ccc(Cl)cc2)n1 | 2.84% (inactive) |
| O=S(=O)(Oc1cccc(C(F)(F)F)c1)c1cc(S(=O)(=O)c2ccccc2)cs1 | 3.95% (inactive) |
| O=C(O)CC1(CC(=O)Nc2ccc(N3CCCCC3)cc2)CCCCC1 | -6.38% (inactive) |
| CSc1nnc(SC)n1CCNC(=O)Nc1cccc(Cl)c1 | 3.79% (inactive) |
| CC(C)NC(=O)NNc1c(Cl)cncc1Cl | -1.24% (inactive) |
| COC(=O)c1c(C(=O)OC)c2n(c1C)CCS2 | -2.55% (inactive) |
| N#CNC(N)=Nc1cc(Cl)ccc1Cl | -0.88% (inactive) |
| CS(=O)(=O)Nc1ccc(/C(N)=N/OC(=O)c2cccs2)cc1 | 2.83% (inactive) |
| O=C(Nc1ccccc1C(=O)NCc1c(F)cccc1Cl)c1ccccc1Cl | 4.86% (inactive) |
| CC1=NOC(=O)/C1=C\c1ccccc1 | 3.43% (inactive) |
| Cn1nccc1NC(=O)CC(CC(=O)O)c1ccccc1 (centres undefined) | -2.7% (inactive) |
| CCOC(=O)NC(=O)/C(=C/NC(C)C)C(=O)OCC | 2.4% (inactive) |
| O=C(NNc1ccccc1C(F)(F)F)NS(=O)(=O)c1ccc(Cl)cc1 | -2.61% (inactive) |
| O=C(O)CC(CC(=O)N1CCOCC1)c1ccccc1 (centres undefined) | -4.82% (inactive) |
| COC(=O)c1sccc1NC(=S)Nc1ccc(C)cc1 | -25.1% (inactive) |
| CSc1cccc(NC(=O)C(=O)NCCc2ccccn2)c1 | 3.62% (inactive) |

| SMILES | inhibition |
| --- | --- |
| Cc1cc(C2=CSC3=NCCN23)ccc1Cl | 36.3% (inactive) |
| NS(=O)(=O)c1ccc(Oc2c(Cl)cccc2[N+](=O)[O-])cc1 | -4.5% (inactive) |
| COCCCN/C(SCc1c(F)cccc1Cl)=C(\C#N)C(N)=O | 1.37% (inactive) |
| O=C(c1ccc(Oc2ccc(Cl)cc2)c([N+](=O)[O-])c1)N1CCCC1 | 2.31% (inactive) |
| Cn1cc(C(=O)c2ccc(Cl)cc2)cc1/C=C(\C#N)S(=O)(=O)c1ccc(C(F)(F)F)cn1 | 2.9% (inactive) |
| C/C(=N\NC(N)=S)c1ccncc1 | 15% (inactive) |
| COc1ccc(Cc2nc(C(C)(C)C)cs2)cc1 | -2.22% (inactive) |
| Cc1ccc(SCC(=O)Nc2ccc(F)cc2F)cc1 | -8.4% (inactive) |
| CCc1ccc(S(=O)(=O)Nc2ccc(C)c(NS(C)(=O)=O)c2)cc1 | 6.77% (inactive) |
| CSc1nc(-n2nc(C)cc2C)nc(-c2ccco2)c1C#N | 1.13% (inactive) |
| O=C1C(Cl)=C(Oc2cc(Cl)c(Cl)cc2Cl)C(=O)c2ccccc21 | 0.81% (inactive) |
| CC1(C)CCc2cc(-c3ccnc(SCC(=O)c4ccccc4)n3)ccc2O1 | -4.62% (inactive) |
| c1ccc2c(c1)NC(C1Nc3ccccc3O1)O2 (centres undefined) | 8.91% (inactive) |
| CN(C(=O)Nc1ccc(Cl)cc1)n1cnc2ccccc2c1=O | -2.37% (inactive) |
| CC(C)CCOS(=O)(=O)c1ccc2c(c1)Cc1cc(S(=O)(=O)OCCC(C)C)ccc1-2 | -0.63% (inactive) |
| Cc1c(N/N=C(\C#N)c2nc3ccccc3[nH]2)c(=O)n(-c2ccccc2)n1C | 7.97% (inactive) |
| C/C(=N\O)C(C)(C)Nc1ccc(C(C)(C)C)cc1 | -0.65% (inactive) |
| O=C(CCN1CCN(C(c2ccccc2)c2ccccc2)CC1)c1ccccc1 | -3.01% (inactive) |
| CCOC(=O)c1c(C)nn(-c2ncccc2NC(=O)Nc2cccc(Cl)c2Cl)c1C | -3.12% (inactive) |
| CO/N=C(/C)c1ccc2c(c1)CCO2 | -0.06% (inactive) |
| Cc1nn(C)c(C)c1Sc1nccc(-c2cccnc2)n1 | -8.26% (inactive) |
| O=C(NCCO)NCCSc1ccc(F)cc1 | -2.48% (inactive) |
| COC(=O)/C=C/c1cn(C2OCC(CO)C2O)c(=O)[nH]c1=O (centres undefined) | -0.07% (inactive) |
| NNC(=O)c1cc(OCC(F)(F)F)nc(OCC(F)(F)F)c1 | 9.46% (inactive) |
| Cc1onc(-c2ccccc2Cl)c1NC(=O)N1c2ccc(F)cc2CCC1C (centres undefined) | 8.92% (inactive) |
| N#Cc1ccc(Oc2ccc(Cl)cc2)c([N+](=O)[O-])c1 | -1.59% (inactive) |
